The results in this text go back to PubChem BioAssay (NCATS).

The structures appear in SMILES notation. Results filed as inconclusive are left out. A call without a number means that no potency is given here. Activity calls are given as the source filed them. Calls come from the whole dose curve; as a rule, active = well fitted inhibition curve with a large enough effect; inconclusive = small, poorly fitted or top-dose-only effect; inactive = no such curve, though single readings can be large or run the other way.
Potency is the fitted concentration of half-maximal effect.

The assay in a line: S16 Schwann cell PMP22 intronic element firefly luciferase assay (AID 624032). Note: nearly all actives have a fitted effect of over 30% in size. Conditions: S16 rat Schwann cells, PMP22 element FLuc, 24 h; series mostly up to 57.5 µM. The text has this:
Charcot-Marie-Tooth-Association [CMTA]
National Center for Advancing Translational Sciences [NCATS]
Charcot-Marie-Tooth (CMT) disease was first characterized by Jean-Martin Charcot and Pierre Marie in France and, independently, by Howard Henry Tooth in England in 1886. CMT is one of the most common inherited neurological diseases, affecting approximately 1 in 2,500 Americans. […] The most prevalent type of CMT is known as CMT1A and caused by a duplication of the PMP22 gene which leads to over-expression of this protein. PMP22 is a glycosylated intrinsic membrane protein accounting for 2-5% of the myelin protein content, and its over-expression results in demyelination and subsequently axonal loss.
A pair of cellular transcription-based assays was developed in the S16 rat Schwann cell lines (Hai, M., et al., 2002) stably transfected with orthogonal reporters - firefly luciferase (Fluc) and beta-lactamase (beta-Lac) - whose expression is driven by an intronic regulatory element of the PMP22 gene (Jones, E.A., et al., 2011) to recapitulate endogenous expression of PMP22. The current assay employs Fluc to report on PMP22 expression. A comprehensive library of approved drugs, the NCGC Pharmaceutical Collection (Huang, R., et al., 2011), was screened in the cross-validating platform of the orthogonal reporter assays to identify drug modulators inhibitory towards PMP22 expression.
A set of counter-screens was devised to address non-specific activity of the library. An ATP-dependent CellTiter-Glo assay (developed by Promega Corp) was utilized to control cell viability. In addition, biochemical Fluc enzyme assay was performed to assess direct inhibition of the Fluc enzymatic activity.
Hai, M., Muja, N., DeVries, G.H., Quarles, R.H. and Patel, P.I. Comparative analysis of Schwann cell lines as model systems for myelin gene transcription studies. J Neurosci Res, 2002. 69(4): pp 497-508
Huang, R., Southall, N., Wang, Y., Yasgar A., Shinn P., Jadhav, A. , Nguyen, D.-T. and Austin, C.P., The NCGC pharmaceutical collection: a comprehensive resource of clinically approved drugs enabling repurposing and chemical genomics. Sci Transl Med, 2011. 3(80): p. 80ps16.
S16 Schwann cell PMP22 intronic element firefly luciferase assay
The FLuc-expressing S16 cells were seeded in white solid 1536-well plates at between 500-750 cells/4uL in DMEM medium containing 10% FBS, w/o phenol red. After overnight incubation at 37 degree Celsius/5% C02, 23 nL of compounds or DMSO were delivered to each well using a pin tool, followed by 24h-incubation at 37 degree Celsius/5% C02. Then 4 uL ONE-Glo luminescent substrate mix (Promega) was added to each well. Luminescence was measured on a ViewLux plate reader (Perkin Elmer). The % activity was determined by normalizing to the average readings of PTC124 (a positive control) - treated cells relative to DMSO-treated cells (0% Activity). The concentration-effect curves were then classified based on curve quality (r2), response magnitude and degree of measured activity.
Turning to `COC(=O)C1=C(C)NC(C)=C(C(=O)OCCN(C)Cc2ccccc2)C1c1cccc([N+](=O)[O-])c1` (stereo not given), the Potency is 5.1 µM (active).
Regarding `CN/C(=C\[N+](=O)[O-])NCCSCc1ccc(CN(C)C)o1`, the Potency entry was “inactive”.
Consider `O=C(O)CN(CCOCCOCCN(CC(=O)O)CC(=O)O)CC(=O)O`, for which the Potency entry is “inactive”.
Then `C#CCN(C)CCCOc1ccc(Cl)cc1Cl`, with “inactive”.
For the compound `CCN(CC)CCCN(c1ccccc1)C1Cc2ccccc2C1`, the Potency is 16.1 µM (active).
In the case of `FC(F)(F)c1ccccc1-n1ccnc1`, the Potency entry was “inactive”.
`NC/C=C/C(=O)O`: the Potency entry is “inactive”.
Then `O=C(O)CCCCCCCC(=O)O`, with “inactive”; and `CCCCNC(=O)NS(=O)(=O)c1ccc(C)cc1`, with “inactive”; and `COc1cc(Cc2cnc(N)nc2N)cc(OC)c1OC`, with “inactive”.
Then `CC(C)(Oc1ccc(CCNC(=O)c2ccc(Cl)cc2)cc1)C(=O)O`, with “inactive”.
Then `CCCN1C[C@H](CSC)C[C@@H]2c3cccc4[nH]cc(c34)C[C@H]21`, with “inactive”; and `O=C(O)CP(=O)(O)O`, with “inactive”.
For the compound `COc1ccc([C@@H]2Sc3ccccc3N(CCN(C)C)C(=O)[C@@H]2OC(C)=O)cc1`, the Potency entry is “inactive”.
Next, `CCCCCCCC/C=C\CCCCCCCC(=O)NCc1ccc(O)c(OC)c1`: 4.55 µM (active); `C=CCc1ccccc1OCC(O)CNC(C)C` (stereo not given): “inactive”.
Consider `CCN(CC)CC(=O)Nc1c(C)cccc1C`, for which the Potency result is “inactive”.
Then `CN1CCN(CC(=O)N2c3ccccc3C(=O)Nc3cccnc32)CC1`, with “inactive”; and `Cc1ccc(Cl)c(Nc2ccccc2C(=O)O)c1Cl`, with “inactive”.
On to `CC(=O)OCC1=C(C(=O)O)N2C(=O)[C@@H](NC(=O)Cc3cccs3)[C@H]2SC1`, for which the Potency entry is “inactive”.
Turning to `CCN1CCC[C@H]1CNC(=O)c1c(O)c(Cl)cc(Cl)c1OC`, the Potency result is “inactive”.
`NC(=O)c1ncn([C@@H]2O[C@H](CO)[C@@H](O)[C@H]2O)c1O`: the Potency result is “inactive”.
Next, `C[C@H](CS)C(=O)N1CCC[C@H]1C(=O)O`: “inactive”.
Then `CC(C)(C)c1ccc(C(=O)CCCN2CCC(OC(c3ccccc3)c3ccccc3)CC2)cc1`, with 20.3 µM (active); and `Cc1ccc(S(=O)(=O)NC(=O)NN2CCCCCC2)cc1`, with “inactive”; and `O=C1CC2(CCCC2)CC(=O)N1CCCCN1CCN(c2ncccn2)CC1`, with “inactive”.
In the case of `CCNC(=O)N1CCN(CCCC(c2ccc(F)cc2)c2ccc(F)cc2)CC1`, the Potency is 1.44 µM (active).
Take `CCn1cc(C(=O)O)c(=O)c2cc3c(cc21)OCO3`: the Potency entry is “inactive”.
In the case of `O=C(CCCN1CCC(O)(c2cccc(C(F)(F)F)c2)CC1)c1ccc(F)cc1`, the Potency entry is “inactive”.
Next, `COc1ccc(CN(CCN(C)C)c2ccccn2)cc1`: “inactive”.
Next, `c1cnc(N2CCN(Cc3ccc4c(c3)OCO4)CC2)nc1`: “inactive”; `CCc1cccc(N(C)C(N)=Nc2cccc3ccccc23)c1`: “inactive”; `CCOC(=O)c1cnc2c(cnn2CC)c1NN=C(C)C`: “inactive”.
Then `NC(=Nc1ccccc1)Nc1ccccc1`, with “inactive”.
On to `CCCC(C(=O)OCCN(CC)CC)(c1ccccc1)c1ccccc1`, for which the Potency result was “inactive”.
Consider `NCCCNCCSP(=O)(O)O`, for which the Potency result is “inactive”.
Then `C[N+](C)(C)CCOC(=O)CCC(=O)OCC[N+](C)(C)C`, with “inactive”; and `CC[N+](C)(C)c1cccc(O)c1`, with “inactive”.
`Nc1c2c(nc3ccccc13)CCCC2O` (stereo not given): the Potency entry is “inactive”.
In the case of `NC1=NCC2c3ccccc3Cc3ccccc3N12` (stereo not given), the Potency result is “inactive”.
